High-throughput results: PubChem BioAssay, National Center for Advancing Translational Sciences (NCATS)
G9a block – blocks human histone lysine methyltransferase G9a; Q96KQ7; G9a H3K9 monomethylation, AlphaScreen, 2 h; Potency, µM (highest dose often 102 µM), for the others: at the top dose activity, negative = inhibition, usual class: inhibitors; 8.8% of 350,000 active; also: potency is read from the fitted curve at half-maximal effect; % is scaled to controls: 0 for no effect and ±100 for the full control effect; nearly all actives have a fitted effect of over 75% in size
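Using a bead-based AlphaScreen, monomethylated H3K9 product from 2 h room-temperature reactions (G9a 20 nM, peptide 500 nM, SAM 20 uM) was detected with 0.5 ug/mL rabbit anti-H3K9me1 antibody.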
JMJD2A Tudor – blocks the human JMJD2A Tudor domain; O75164; AlphaScreen JMJD2A-Tudor / H3K4me3 peptide binding; Potency, µM (top dose mostly 114 µM), without a hit: at the top dose activity change, negative = inhibition, most hits filed as inhibitors; 4.4% of 390,000 active; AID 504339; also: potency is read from the fitted curve at half-maximal effect; % is scaled to controls: 0 for no effect and ±100 for the full control effect; nearly all actives have a fitted effect of over 50% in size
PI5P4K alpha inh – inhibitors of human PI5P4K alpha; 1.2% of 330,000 active; P48426; AID 652105; max response, %; PI5P4Kalpha enzyme, ADP-Glo luminescence, 60 min; stronger effect = lower value; active = max response of -50% or lower; inconclusive = between -30% and -50%; inactive = -30% or higher; also: value at the top dose of about 77 µM; % is scaled to controls: 0 for no effect and ±100 for the full control effect
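Compounds were pin-transferred onto PI5P4Kalpha and substrate in HEPES pH 7.4 buffer with EGTA, CHAPS and 5% DMSO. ATP (5 microM final) started the reaction, which ran 60 minutes at room temperature before ADP-Glo detection.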
PLK1 PBD block – blocks phosphopeptide binding to human PLK1 polo-box domain; P53350; Plk1 PBD binding of FITC phosphopeptide, fluorescence polarization; Potency, µM, inactives show max response, negative = inhibition, most hits filed as inhibitors; 2.8% of 360,000 active; also: potency is read from the fitted curve at half-maximal effect; series mostly up to about 57 µM; % is scaled to controls: 0 for no effect and ±100 for the full control effect; nearly all actives have a fitted effect of over 65% in size
BAZ2B inh – inhibitors of human BAZ2B bromodomain; Q9UIF8; AlphaScreen BAZ2B-H3K14Ac peptide displacement; Potency, µM (doses to about 114 µM), for the others: at the top dose activity change, negative = inhibition, hits mostly inhibitors; 4.4% of 360,000 active; AID 504333; also: potency is read from the fitted curve at half-maximal effect; % is scaled to controls: 0 for no effect and ±100 for the full control effect; nearly all actives have a fitted effect of over 60% in size
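AlphaScreen displacement of biotin-H3(5-23)K14Ac peptide (50 nM final) from BAZ2B (50 nM final) in PBS pH 7.4, 0.01% Tween-20; complex preformed 30 min RT, then compounds (top 110 uM) 30 min RT, beads 20 min dark.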
HP1b binding inh – HP1-beta chromodomain-methylated histone interaction inhibition. P83916. AlphaScreen HP1-beta / biotin-H3K9me3 peptide binding. Potency, µM (highest dose often 114 µM), for inactives: at the highest dose activity change, negative = inhibition, most hits filed as inhibitors. 0.56% of 390,000 active. AID 540317; also: potency is read from the fitted curve at half-maximal effect; nearly all actives have a fitted effect of over 70% in size
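AlphaScreen: HP1-beta (50 nM) preformed 30 min with biotin-H3(1-18)K9me3 peptide (50 nM) in PBS pH 7.4, 0.01% Tween-20. Compound added for 30 min at RT, then streptavidin donor/nickel chelate acceptor beads (10 ug/mL) for 30 min.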
Numbers without * were called inactive; ? = inconclusive; . = not tested or not shown; [ ] = remark or other dose. In the library only some 12% were active in any assay of this set; here they are far more common. Unless noted, calls follow the shape of the dose curve; as a rule, active = well fitted curve in the direction sought with a large enough effect; inconclusive = small, poorly fitted or top-dose-only effect, or another doubt; inactive = no such curve, though single readings can be large; an effect the other way counts as inactive or inconclusive.

SMILES	G9a block	JMJD2A Tudor	PI5P4K alpha inh	PLK1 PBD block	BAZ2B inh	HP1b binding inh
COc1ccc2c(c1)sc(N)[n+]2Cc1cc(C)cc2cccnc12	50µM*	-20%	-8	1%	-10%	2%
COc1ccc(C(=O)N2CCC3(CCCN(Cc4cc(C(F)(F)F)cc(C(F)(F)F)c4)C3)CC2)cc1	-43%[12.7 µM]	.	.	.	.	.
Cc1cc(C(=O)Nc2ncn[nH]2)ccc1[N+](=O)[O-]	-7%[59 µM]	-24%	0	1%	50µM*	54%
COc1ccccc1NC(=O)C1=C(C)Nc2nc(SCc3ccccc3)nn2C1c1ccccn1 (stereo unspecified)	7%[59 µM]	-13%	.	.	-1%	8%
O=C(Cc1c[nH]c2ccccc12)Nc1cccc(S(=O)(=O)N2CCCCC2)c1	45µM*	.	.	.	?	.
COc1ccc(OCC(O)CN2CCN(c3ncccn3)CC2)cc1 (stereo unspecified)	16%[59 µM]	1%	-3	-6%	4%	35%
CC1C(=O)C(C)(C)C(=O)OC1c1ccccc1 (stereo unspecified)	8%[59 µM]	-11%	0	-8%	-14%	38%
FC(F)(F)c1cc(N2CCOCC2)nc(-c2ccccc2)n1	52%[59 µM]	?	-2	27µM*	8%	?
Cc1ccc2[nH]cc(/C=C/c3cc[n+](C)cc3)c2c1	45µM*	-15%	1	61%	-12%	-25%
CCOC(=O)c1cc(C)n(CC2CCC(C(=O)Nc3ccccc3OC)CC2)c1C (stereo unspecified)	?	-34%	.	.	-31%	17%
COc1cc2c(cc1OC)C1O[C@](CCCCN3C(=O)c4ccccc4C3=O)(C2)OC2=C1C(=O)CC(C)(C)C2	-126%[2.33 µM]	.	.	.	?	.
COc1ccc(C(C)NC(=S)NC2CCCC2)cc1OC (stereo unspecified)	18µM*	-14%	-4	-3%	-6%	2%
COc1ccc(S(=O)(=O)N(Cc2nc(-c3ccc(C)cc3)no2)C2CCCCC2)cc1	19%[59 µM]	10%	.	.	-2%	56%
COc1ccccc1CNC(=O)c1cn(C)c(=O)c2cc(OC)c(OC)cc12	-7%	13µM*	-26	19µM*	-12%	2%
COc1ccccc1CNC(=O)CN1C(=O)CCc2cc(S(=O)(=O)N3CCCCC3)ccc21	10%[59 µM]	-20%	.	.	-19%	11%
CCCc1nnc(NC(=O)c2cc(=O)c3ccccc3o2)s1	-4%[59 µM]	1%	.	.	-11%	34%
COc1ccc(Cl)cc1Cn1c(C)c(C(=O)NCc2ccc3c(c2)OCCO3)sc1=O	.	.	4	8%	.	.
COc1ccc2[nH]c(C)c(CCNS(=O)(=O)c3cc(F)ccc3OC)c2c1	-30%[59 µM]	?	.	.	?	1%
O=C1C2=C(C(=O)c3ccccc31)C1O[C@](c3ccsc3)(Cc3ccccc31)O2	-38%[2.33 µM]	.	.	.	10µM*	.
O=c1c2c(-c3cccs3)csc2ncn1-c1ccccc1	9%[59 µM]	-17%	-2	-7%	5%	32%
COCCNC(=O)COc1ccc(OCCNC[C@H](O)COc2ccccc2)cc1	29%[59 µM]	.	.	.	.	.
COc1ccc2c(c1)CC/C(=C\c1ccc(C)o1)C2=O	50µM*	?	2	-5%	45µM*	?
O=[N+]([O-])c1ccc(NC(c2ccccc2)c2ccc3cccnc3c2O)cc1 (stereo unspecified)	.	?	2	-1%	.	-13%[57 µM]
OCCCNc1nc(-c2ccccc2)nc2c1oc1ccccc12	50µM*	-9%	4	-8%	?	1%
O=C1CS/C(=N\C(=O)N2c3ccccc3Sc3ccccc32)N1	5.6µM*	?	.	-17%	?	-12%
FC(F)(F)c1ccc(-c2n[nH]c(=S)o2)nc1	40µM*	0%	-23	-4%	-13%	66%
COc1ccc(OC)c(CNC(=O)c2cc(=O)[nH]c3ccc(S(=O)(=O)N4CCCCC4C)cc23)c1 (stereo unspecified)	1%[59 µM]	?	.	.	-18%	10%
